Laboratory results from PubChem BioAssay (NCATS).
Values joined by “and” are separate entries in the source; they are usually repeats but may differ in a detail not shown here. Equal entries are not always repeated. Records with an inconclusive call do not appear. Values without a mark were called inactive. Active and inactive are the calls of the source. Calls follow the shape of the dose curve; as a rule, active = well fitted cell-killing curve with a large enough effect; inconclusive = small, poorly fitted or top-dose-only effect; inactive = flat fitted curve, though single readings scatter.

Key:
[1] = Cellular viability qHTS for adrenocortical cancer (ACC) cell line SW-13 (AID 1963989); conditions: SW-13 ACC cells viability, CellTiter-Glo, 48 h; activity (max response): stronger effect = lower value; also: nearly all actives have a fitted effect of over 65% in size;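 as to activity (max response): cells grown in serum-free medium with ITS supplement; % is scaled to controls: 0 for no effect and ±100 for the full control effect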
Procedure, shortened: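 Viability was read as CellTiter-Glo luminescence after 48 h compound treatment (up to 46 uM final) of SW-13 cells grown serum-free; titration curves were fit with a four-parameter logistic model to give IC50 and efficacy.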

[2] = Cellular viability qHTS for adrenocortical cancer (ACC) cell line NCI-H295R (AID 1963990); also: nearly all actives have a fitted effect of over 60% in size
Procedure, shortened: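 CellTiter-Glo ATP luminescence, read 48 h after compound addition, measured viability of NCI-H295R adrenocortical cells grown serum-free with ITS. Final concentrations spanned up to 46 uM. Data normalized to DMSO and doxorubicin, fitted for IC50 and maximal response.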
Potency is read from the fitted curve at half-maximal effect.

With `C[C@]12Cc3cn[nH]c3C[C@@H]1CC[C@@H]1[C@@H]2CC[C@@]2(C)[C@H]1CC[C@]2(C)O` the activity (max response) [1] was -0.402% and -24.7% and the Potency [2] was “inactive”.

With `Cc1ccc(-c2nc3ccc(C)cn3c2CC(=O)N(C)C)cc1` the activity (max response) [1] was -1.33% and the Potency [2] was “inactive”.

In the case of `O=[N+]([O-])c1c2ccccc2cc2ccccc12`, the activity (max response) [1] is reported as 8.46% and the Potency [2] is reported as “inactive”.

With `CC(C)[C@]12O[C@H]1[C@@H]1O[C@@]13[C@@]1(C)CCC4=C(COC4=O)[C@@H]1C[C@@H]1O[C@@]13C2=O` the Potency [1] was 0.141 µM (active) and the Potency [2] was 0.631 µM (active).

In the case of `O=C1CN=C(c2ccccc2)c2cc([N+](=O)[O-])ccc2N1`, the activity (max response) [1] is reported as -7.73% and the Potency [2] is reported as “inactive”.

For `N#CC(C#N)=Cc1ccc(O)c(O)c1`, the activity (max response) [1] was 13.2% and the Potency [2] was “inactive”.

In the case of `C[C@H](CN1CCOCC1)C(C(=O)N1CCCC1)(c1ccccc1)c1ccccc1`, the activity (max response) [1] is reported as -12.8% and the Potency [2] is reported as “inactive”.

With `C[C@@H]1CC[C@H]2[C@@H](C)C(=O)O[C@@H]3O[C@@]4(C)CC[C@@H]1[C@]32OO4` the activity (max response) [1] was -4.33% and -19.2% and the Potency [2] was “inactive”.

In the case of `C=C(C)[C@H]1CN[C@H](C(=O)O)[C@H]1CC(=O)O`, the activity (max response) [1] is reported as 7.33% and the Potency [2] is reported as “inactive”.

For `Cc1c(N)nc([C@H](CC(N)=O)NC[C@@H](N)C(N)=O)nc1C(=O)N[C@H](C(=O)N[C@@H](C)[C@H](O)[C@@H](C)C(=O)N[C@@H](C(=O)NCCc1nc(-c2nc(C(=O)NCCC[S+](C)C)cs2)cs1)[C@@H](C)O)C(O[C@H]1O[C@H](CO)[C@H](O)[C@@H](O)[C@H]1O[C@H]1O[C@H](CO)[C@@H](O)[C@H](OC(N)=O)[C@@H]1O)c1cnc[nH]1` (some centres undefined), the activity (max response) [1] was -30.2% and the Potency [2] was “inactive”.

For `N#CC(O[C@@H]1O[C@H](CO[C@@H]2O[C@H](CO)[C@@H](O)[C@H](O)[C@H]2O)[C@@H](O)[C@H](O)[C@H]1O)c1ccccc1` (some centres undefined), the activity (max response) [1] was -16.1% and the Potency [2] was “inactive”.

With `COC(=O)c1cncn1C(C)c1ccccc1` (centres undefined) the activity (max response) [1] was -8.99% and the Potency [2] was “inactive”.

In the case of `C[C@]12CC[C@H]3[C@@H](CCC4=CC(=O)CC[C@@H]43)[C@@H]1CC[C@@H]2OC(=O)CCC1CCCCC1`, the activity (max response) [1] is reported as -4.2% and the Potency [2] is reported as “inactive”.

With `COP(=S)(OC)SCN1C(=O)c2ccccc2C1=O` the activity (max response) [1] was 6.58% and the Potency [2] was “inactive”.

In the case of `CCN(CCO)CCn1c(Cc2ccccc2)nc2c1c(=O)n(C)c(=O)n2C`, the activity (max response) [1] is reported as 7.74% and the Potency [2] is reported as “inactive”.

With `CC[C@@H](CO)NC(=O)[C@@H]1C=C2c3cccc4[nH]cc(c34)C[C@H]2N(C)C1` the activity (max response) [1] was -27.7% and the Potency [2] was “inactive”.

With `O=c1c(C2CC(c3ccc(-c4ccc(Br)cc4)cc3)Cc3ccccc32)c(O)sc2ccccc12` (centres undefined) the Potency [1] was 5.8 µM (active) and the Potency [2] was 7.31 µM (active).

For `CNC(=O)Oc1cccc2ccccc12`, the activity (max response) [1] was -8.24% and the Potency [2] was “inactive”.

For `CC1COC2(c3ccccc3Cl)c3cc(Cl)ccc3NC(=O)CN12` (centres undefined), the activity (max response) [1] was -14.7% and the Potency [2] was 23.1 µM (active).

With `CC(C)=CCN1CC[C@@]2(C)c3cc(O)ccc3C[C@@H]1[C@@H]2C` the Potency [1] was 39.8 µM (active) and the Potency [2] was 31.6 µM (active).

For `COc1ccc2[nH]cc(CCN(C(C)C)C(C)C)c2c1`, the activity (max response) [1] was -8.69% and the Potency [2] was “inactive”.

With `O=C(O)C1=CCCN(CCOC(c2ccc(C(F)(F)F)cc2)c2ccc(C(F)(F)F)cc2)C1` the activity (max response) [1] was -19.1% and the Potency [2] was “inactive”.

For `CCC(=O)C(CCN(C)C)(c1ccccc1)c1ccccc1`, the activity (max response) [1] was -1.08% and the Potency [2] was “inactive”.

For `CCc1cc2c(s1)-n1c(C)nnc1CN=C2c1ccccc1Cl`, the activity (max response) [1] was 12.2% and the Potency [2] was “inactive”.

In the case of `CC(C)[N+](C)(CCC(C(N)=O)(c1ccccc1)c1ccccc1)C(C)C`, the activity (max response) [1] is reported as 1.8% and the Potency [2] is reported as “inactive”.

For `CC(C)c1c(CN(C)C(C)Cc2ccccc2)n(C)n(-c2ccccc2)c1=O` (centres undefined), the activity (max response) [1] was 5.24% and the Potency [2] was “inactive”.

In the case of `Cc1cccc(Cc2cnc[nH]2)c1C`, the activity (max response) [1] is reported as -10.7% and the Potency [2] is reported as “inactive”.
